Where “and” joins values, the source holds several entries; their conditions need not be identical. Equal entries are not always repeated. Out of some 5,500 compounds screened, about 2,000 (36%) were called active. About 18% were inconclusive and are not listed. No stated cut-off is given here; in the data, active means normalized growth mostly below about 0.91 (no sharp cut-off); inconclusive means no clear call, values can overlap the other calls; inactive means mostly above about 0.92. The list shows a part of the results.
Experiment: chemical genetic growth profiling, strain panel (AID 1159580);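 further: tested at 20 µM; growth read once vehicle control cultures reached saturation at 30 °C; 1 = growth at the plate median or of vehicle wells; lower values mean less growth of the strain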
Conditions: S. cerevisiae deletion strains, growth OD

Measured: normalized growth

C/C=C1\[C@H]2C=C(C)C[C@]1(N)c1ccc(=O)[nH]c1C2
inactive: locus YAL013W, strain DEP1, active compounds read low 1.01 | locus YAL021C, strain ccr4, active compounds read low 1 | locus YAL026C, strain drs2, active compounds read low 1.03 | locus YAL030W, strain snc1, active compounds read low 1.02 | locus YBL061C, strain skt5, active compounds read low 1.01 | locus YBR009C, strain hhf1, active compounds read low 1.03 | locus YBR021W, strain FUR4, active compounds read low 1.01 | locus YBR023C, strain chs3, active compounds read low 1.02 | locus YBR171W, strain sec66, active compounds read low 1.03 | locus YBR229C, strain ROT2, active compounds read low 1.01 | locus YBR231C, strain swc5, active compounds read low 1.02 | locus YBR279W, strain paf1, active compounds read low 1.02 | locus YCL011C, strain gbp2, active compounds read low 1.02 | locus YCL016C, strain dcc1, active compounds read low 1.01 | locus YCL029C, strain bik1, active compounds read low 1.02 | locus YCL061C, strain MRC1, active compounds read low 1.02 | locus YCL069W, strain vba3, active compounds read low 1.02 | locus YCR088W, strain abp1, active compounds read low 1.02 | locus YDL005C, strain med2, active compounds read low 1.04 | locus YDL035C, strain GPR1, active compounds read low 1.01 | locus YDL040C, strain nat1, active compounds read low 1.01 | locus YDL074C, strain BRE1, active compounds read low 1.01 | locus YDL101C, strain DUN1, active compounds read low 1.01 | locus YDL134C, strain PPH21, active compounds read low 1.01 | locus YDL185W, strain tfp1, active compounds read low 1.02 | locus YDL192W, strain arf1, active compounds read low 1.02 | locus YDR001C, strain nth1, active compounds read low 1.01 | locus YDR069C, strain doa4, active compounds read low 1.03 | locus YDR101C, strain arx1, active compounds read low 1 | locus YDR137W, strain rgp1, active compounds read low 1.01 | locus YDR150W, strain NUM1, active compounds read low 1.02 | locus YDR159W, strain sac3, active compounds read low 1.03 | locus YDR162C, strain NBP2, active compounds read low 1.02 | locus YDR195W, strain ref2 0.989 | locus YDR297W, strain sur2, active compounds read low 1.01 | locus YDR318W, strain mcm21, active compounds read low 1.02 | locus YDR334W, strain swr1, active compounds read low 1.03 | locus YDR335W, strain msn5, active compounds read low 1.02 | locus YDR388W, active compounds read low 1.01 | locus YDR392W, strain spt3, active compounds read low 0.966 | locus YDR502C, strain sam2, active compounds read low 1.01 | locus YEL003W, strain gim4, active compounds read low 1.03 | locus YEL037C, strain rad23, active compounds read low 1.02 | locus YEL061C, strain CIN8 (second series), active compounds read low 1.03 | locus YEL061C, strain CIN8, active compounds read low 1.01 | locus YER015W, strain faa2, active compounds read low 1.02 | locus YER016W, strain bim1, active compounds read low 1.03 | locus YER110C, active compounds read low 1.01 | locus YER111C, strain swi4, active compounds read low 1.03 | locus YER155C, strain BEM2 (second series), active compounds read low 1.04 | locus YER155C, strain BEM2, active compounds read low 1 | locus YER167W, strain BCK2, active compounds read low 1.02 | locus YFR010W, strain ubp6, active compounds read low 1.03 | locus YGL078C, strain dbp3, active compounds read low 1.01 | locus YGL086W, strain mad1, active compounds read low 1.01 | locus YGL167C, strain pmr1, active compounds read low 1.02 | locus YGL173C, strain kem1, active compounds read low 1.04 | locus YGL227W, strain vid30, active compounds read low 1.03 | locus YGL240W, strain doc1, active compounds read low 1.04 | locus YGL248W, strain PDE1, active compounds read low 1.01 | locus YGL253W, strain hxk2, active compounds read low 1.02 | locus YGR078C, strain PAC10, active compounds read low 1.01 | locus YGR135W, strain pre9, active compounds read low 1 | locus YGR229C, strain SMI1, active compounds read low 1.01 | locus YGR252W, strain gcn5, active compounds read low 1.01 | locus YHR013C, strain ard1, active compounds read low 1.02 | locus YHR027C, strain rpn1, active compounds read low 1.03 | locus YHR030C, strain SLT2, active compounds read low 1 and 1.02 | locus YHR079C, strain IRE1 (second series), active compounds read low 1.01 | locus YHR079C, strain IRE1, active compounds read low 1.01 | locus YHR094C, strain hxt1, active compounds read low 1.01 | locus YHR129C, strain ARP1, active compounds read low 1 | locus YHR142W, strain chs7, active compounds read low 0.992 | locus YHR200W, strain rpn10, active compounds read low 1.02 | locus YIL066C, strain RNR3, active compounds read low 1.02 | locus YIL073C, strain SPO22, active compounds read low 1.08 | locus YIL125W, strain kgd1, active compounds read low 1.02 | locus YIR030C, strain dcg1, active compounds read low 1.01 | locus YJL092W, strain hpr5, active compounds read low 1.03 | locus YJL095W, strain BCK1 (second series), active compounds read low 1.01 | locus YJL095W, strain BCK1, active compounds read low 0.989 and 0.995 | locus YJL115W, strain asf1, active compounds read low 1.02 | locus YJL129C, strain trk1, active compounds read low 1.02 | locus YJL134W, strain LCB3, active compounds read low 1.01 | locus YJL154C, strain vps35, active compounds read low 1.02 | locus YJL164C, strain tpk1, active compounds read low 1.01 | locus YJL166W, strain qcr8, active compounds read low 1.02 | locus YJL168C, strain set2, active compounds read low 1.01 | locus YJL187C, strain SWE1 (second series), active compounds read low 1 | locus YJL187C, strain SWE1, active compounds read low 1.02 | locus YJR043C, strain POL32, active compounds read low 1.01 | locus YJR066W, strain TOR1, active compounds read low 0.96

— PubChem BioAssay AID1159580 (chemical genetic matrix, 2015)
